Shown are actives, neighbours in structure and some others; about 5.4% of the full set was active somewhere.
MIN6 prolif = inducers of MIN6 beta-cell proliferation, primary screen, ATP luminescence, uHTS. MIN6 cells proliferation, ATPlite luminescence, 48 h; cells starved in 0.2% serum; 100% = growth in 10% serum. proliferation, % at 10 µM. actives 0.29% (n = 330,000). AID 2380, 2010;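 active means compounds whose signal lies at least 3.5 SD above the mean of all wells on their plate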;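 further: 0% = DMSO-treated cells in low-serum medium and 100% = 10% serum control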
Exocytosis inh = LAMP-1 surface exposure blockers, TALL-104 cells – cell-based, flow cytometry, MLPCN library, primary screen. inhibition, % at 10 µM. AID 651702, 2012. actives 0.66% (n = 360,000). TALL-104 LAMP-1 surface exposure; cells stimulated with thapsigargin and PMA;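 active means inhibition above about 55%, limit read from the data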
M18AAP inhibitor = PfM18AAP inhibitors, malaria aminopeptidase, primary screen, biochemical, QFRET, recombinant enzyme; inhibition, % at 7.35 µM; actives 1.2% (n = 290,000); H-Glu-NHMec fluorogenic cleavage;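 active means inhibition above the campaign mean inhibition over all tested compounds plus 3 SD, cut at about 28% in these data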;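 further: 0% = plate median of test compound wells and 100% = 2 mM ZnCl2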
GASC-1 inh = inhibitors of GASC-1 histone demethylase, primary screen, biochemical, fluorescence, DELFIA europium. GST-JMJD2C(1-420) H3K9me3 demethylation. inhibition, % at 2.35 µM. Lysine-specific demethylase 4C (Homo sapiens), Q9H3R0. actives 0.069% (n = 330,000);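 active means more than half of a compound's replicate wells show inhibition beyond 50%, single wells judged on their own value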;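 further: signal counts dimethyl H3K9 product captured on neutravidin plate; 0% = median of DMSO wells and 100% = 0.3 times that DMSO median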
Target sequence (Q9H3R0 1-420 limits assumed): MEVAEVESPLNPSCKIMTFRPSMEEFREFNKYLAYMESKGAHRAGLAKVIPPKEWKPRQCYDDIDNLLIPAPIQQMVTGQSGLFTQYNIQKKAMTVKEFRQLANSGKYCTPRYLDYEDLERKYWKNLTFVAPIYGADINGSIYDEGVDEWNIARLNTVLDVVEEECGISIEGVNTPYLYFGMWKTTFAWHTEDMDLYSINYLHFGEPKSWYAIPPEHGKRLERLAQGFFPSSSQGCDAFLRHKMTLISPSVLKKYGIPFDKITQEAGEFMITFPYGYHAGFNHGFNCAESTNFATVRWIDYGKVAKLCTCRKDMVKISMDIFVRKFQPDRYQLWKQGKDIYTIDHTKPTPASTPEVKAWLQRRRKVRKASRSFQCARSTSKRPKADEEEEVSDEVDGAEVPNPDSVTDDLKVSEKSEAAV
SMARCA2 act = SMARCA2 (BRM) function activators, primary screen, cell-based, luminescence, high throughput | actives 1% (n = 370,000) | activation, % at 9.1 µM | MG213 cells, MMTV-luciferase reporter, dexamethasone, overnight; in the data active means activation above about 7.8%;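 further: 0% = vehicle wells and 100% = reference activator wells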
ALR H2O2 inh = inhibitors of human ALR sulfhydryl oxidase, primary screen, biochemical, H2O2 detection, HRP-luminol luminescence, single point. purified ALR, DTT oxidation. inhibition, % (test concentration not listed). actives 3.8% (n = 290,000). FAD-linked sulfhydryl oxidase ALR (Homo sapiens), P55789. AID 485317, 2010;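 active means mean replicate inhibition above about 79%, with every replicate also reaching it, limit read from the data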
Target sequence (P55789 whole entry, looked up): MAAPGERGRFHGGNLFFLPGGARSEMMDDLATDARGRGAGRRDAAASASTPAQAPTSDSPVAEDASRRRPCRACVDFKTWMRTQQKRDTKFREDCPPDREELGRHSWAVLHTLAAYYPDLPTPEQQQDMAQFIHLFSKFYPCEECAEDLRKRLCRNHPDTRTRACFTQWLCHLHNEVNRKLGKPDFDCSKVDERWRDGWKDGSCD
* hit, by the source's call; ? = inconclusive; nt = no result shown.

SMILES | MIN6 prolif | Exocytosis inh | M18AAP inhibitor | GASC-1 inh | SMARCA2 act | ALR H2O2 inh
O=c1cc(CO)oc(C(Nc2ccccn2)c2ccccc2F)c1O (configuration not stated) | -3 | -3 | -3 | 1 | -3 | 97*
NS(=O)(=O)c1ccc(NC(NC(=O)c2cccnc2)C(Cl)(Cl)Cl)cc1 (configuration not stated) | -1 | -6 | 6 | 3 | 0 | 1
COc1c(O)c(=O)n2c3ccccc3c3ccnc1c32 | 0 | -3 | nt | ? | -1 | 98*
Cc1nc2ccccn2c1-c1csc(Nc2cccc(C(=O)O)c2)n1 | 1 | 13 | 31* | 4 | -1 | 23
C=CCN1C(=O)[C@H](CC(=O)NCc2cccc(C(F)(F)F)c2)[C@@]2(C(=O)OCC)CCCC=C12 | nt | nt | nt | nt | -2 | nt
Cc1ccc(CN2CC(N3CCN(CC4CC4)CC3)CS2(=O)=O)cc1 (configuration not stated) | nt | 3 | nt | nt | 1 | nt
Cc1cc2nc(Sc3c([N+](=O)[O-])nc(C)n3Cc3ccccc3)[nH]c2cc1C | 0 | 1 | -8 | -3 | 0 | 97*
COc1cc(/C=C2\C(=N)N3N=CSC3=NC2=O)ccc1OS(=O)(=O)c1ccccc1 | -5 | -3 | 19 | -7 | -2 | 98*
COCCNc1nc2cc(-c3cccc(Cl)c3)sc2c(=O)n1C | nt | 2 | nt | nt | -3 | nt
CC(=O)CC[C@H]1CC[C@]2(CCCN(C(=O)C(C)(C)C)C2)O1 | nt | nt | nt | nt | -3 | nt
CCOC(=O)[C@@]12CCC3=C1N(CCC3)C(=O)[C@H](CC(=O)N1CCC(c3ccccc3)CC1)C2 | nt | nt | nt | nt | -2 | nt
N=C1C(c2nc3ccccc3s2)=C(O)CN1Cc1ccco1 | -2 | 3 | 2 | -6 | 7 | 98*
COc1ccc(NC(=O)Nc2ccc3nccnc3c2)cc1 | -4 | -2 | 5 | -4 | 7.9* | 100*
Cc1cccn2cc(CNc3ccccc3)nc12 | -3 | 0 | 8 | 16 | 3 | 98*
COc1cc(/C=N/Nc2ccnc(=O)[nH]2)ccc1O | -2 | -2 | 9 | -3 | 4 | 98*
COc1ccc(/C=N/Nc2nonc2N)cc1OC | -2 | 0 | 5 | -6 | 2 | 39
CN(C)c1ccc(CNc2ccc3c(c2)ncn3C)cc1 | -4 | nt | 0 | 1 | -3 | 99*
CC(OC(=O)CCN=C1NS(=O)(=O)c2ccccc21)C(=O)Nc1ccc(N(C)C)cc1 (configuration not stated) | 1 | -3 | nt | -18 | -4 | 99*
N#C/C(=C\c1cccc(Cl)c1)C(=O)c1ccccc1 | -3 | 2 | 3 | -1 | -1 | 96*
Cc1csc(SCC(=O)Nc2oc(C)c3c(C)n[nH]c(=O)c23)n1 | 7 | 4 | nt | -5 | 5 | 25
COc1ccc(Cn2cc(COC(=O)N3CCOCC3)nn2)cc1 | nt | nt | nt | nt | 0 | nt
COC(=O)[C@]12C[C@H](CC(=O)N3CCN(C(=O)c4ccco4)CC3)C(=O)N(Cc3ccc(Cl)cc3Cl)C1=C[C@H](COCc1ccccc1)O[C@@H]2C | nt | nt | nt | nt | -4 | nt
O=C(O)CCC(=O)Nc1sc2c(c1C(=O)Nc1cccc3ccccc13)CCCCC2 | 0 | 0 | 30* | -7 | 0 | -7
CCn1c(C)cc(/C=C2/SC(=S)N(CC(=O)O)C2=O)c1C | -4 | 1 | 14 | 6 | 0 | 99*
Cc1noc(NS(=O)(=O)c2ccc(NC(=O)CSc3ncccn3)cc2)c1C | -1 | -4 | -1 | 52 | -2 | 98*
SMILES | MIN6 prolif | Exocytosis inh | M18AAP inhibitor | GASC-1 inh | SMARCA2 act | ALR H2O2 inh
COc1ccc(C(=O)NC(=S)NNC(=O)c2ccc(C)cc2)cc1 | -4 | 2 | nt | -3 | 1 | 0
CCN(CCCNC(=O)c1c(C)cc(=O)oc1C)c1ccccc1 | 1 | 0 | 1 | -6 | -1 | 99*
O=C(NC1CCCCN(Cc2ccc(Cl)cc2)C1=O)c1cccc2nsnc12 (configuration not stated) | nt | nt | nt | nt | -1 | nt
COc1ccc(C(=O)N2CCCC(Nc3ccc(C)c(C)c3)C2)c(OC)n1 (configuration not stated) | -4 | 7 | 7 | 4 | 0 | 83*
O=C(O)c1ccc(N/N=C/c2cccc(F)c2)cc1 | 0 | 6 | -8 | 7 | 7 | nt
O=C(COC(=O)/C=C/c1ccc2ccccc2n1)NNC(=O)c1ccccc1 | nt | -4 | nt | nt | -3 | nt
CC(C)COc1ccc(-c2nn(-c3ccccc3)cc2/C=C2/SC(=S)N(CC(=O)O)C2=O)cc1 | -4 | 2 | 3 | 18 | -2 | 97*
CCCN1C(=O)c2[nH]nc(-c3ccccc3)c2C1c1ccc(C)cc1 (configuration not stated) | nt | nt | nt | nt | 0 | nt
COC(=O)C1CN(C2CCCC2)CCS(=O)(=O)N1Cc1cn(Cc2ccc(OC)cc2)nn1 (configuration not stated) | nt | nt | nt | nt | -2 | nt
Cc1cc(SCc2ccccc2Cl)nc(=O)[nH]1 | -6 | -10 | -2 | 26 | 3 | 94*
Cc1oc(C(=O)O)cc1CSCc1cc(C(=O)O)c(C)o1 | 0 | -4 | -25 | 6 | 1 | 99*
C[C@@H]1CCCCO[C@H](CN(C)C(=O)Nc2ccc3c(c2)OCO3)[C@@H](C)CN([C@H](C)CO)C(=O)c2cc(NS(=O)(=O)c3ccc(F)cc3)ccc2O1 | nt | -4 | nt | nt | -2 | nt
Cc1c(N2C(=O)/C(=C/C3CC=CCC3)SC2=S)c(=O)n(-c2ccccc2)n1C (configuration not stated) | -1 | -4 | -17 | 39 | -2 | 98*
Cc1cccc(N2CCN(C(=O)NC3CCCCC3)CC2C)c1 (configuration not stated) | -2 | -8 | 0 | -3 | 2 | 88*
CCc1nc(Sc2nnnn2-c2ccccc2)c2c3c(sc2n1)CCCC3 | -5 | -3 | -4 | 1 | -1 | 10
CN1C(=O)C[C@@](C#N)(C(=O)N2CCOCC2)[C@H]1c1ccccc1 | nt | nt | nt | nt | -1 | nt
COc1ccc(S(=O)(=O)N/N=C/c2ccc(OCCN3CCOCC3)c(OC)c2)cc1 | 0 | -5 | -4 | -20 | 1 | 21
Oc1ccc(/C=N/N2CCN(Cc3ccccc3)CC2)cc1 | 0 | -8 | -16 | -17 | -2 | 82*
CN1c2ccsc2/C(=N/Nc2ccccc2)CS1(=O)=O | -5 | 16 | 19 | 25 | -1 | 99*
c1ccc2sc(-c3ccncc3)nc2c1 | -1 | -6 | 0 | -5 | 6 | -5
C(=N\Nc1nc2ccccc2s1)/c1cccs1 | -4 | 0 | 14 | 2 | 1 | 89*

Assay outcomes deposited in PubChem by several laboratories.
